Bioassay records (PubChem BioAssay)
IL1B secr inh: qHTS for Inhibitors of Inflammasome Signaling: IL-1-beta AlphaLISA Primary Screen. THP-1 LPS/ATP IL-1B secretion, AlphaLISA, 16 h; active compounds read low. activity change, % at 57.5 µM. 360,000 tested, 4.7% active. AID 743279, 2014; in the data active = activity change below about -50%; inconclusive = mostly about -30% to -49%
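THP-1 cells pretreated 1 hr with compounds (up to 57.5 uM final), then stimulated with LPS (250 ng/mL final) plus ATP (1.25 mM final); secreted IL-1B measured by AlphaLISA after 16 hr, decreased signal indicating inhibition.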
DT40 TDP1 CPT: qHTS for Inhibitors of human tyrosyl-DNA phosphodiesterase 1 (TDP1): qHTS in cells in presence of CPT; chicken DT40 Tdp1-/-;hTDP1 cells + 20 nM CPT, ATP luminescence, 48 h; Potency, µM (top dose mostly 46.2 µM), for the others: top-dose activity change, negative = growth inhibition, hits mostly inhibitors; 420,000 tested, 12% active; note: potency is the fitted concentration of half-maximal effect; nearly all actives have a fitted effect of over 55% in size
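Chicken DT40 Tdp1-/- cells stably complemented with human TDP1 were seeded at 400 cells/well in medium containing 20 nM camptothecin, exposed to pin-transferred compounds, and grown at 37 °C for at least 48 hr. Viability was read as ATP luminescence.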
LDHA block: qHTS assay for inhibitors of human lactate dehydrogenase; L-lactate dehydrogenase A chain (Homo sapiens), P00338; purified LDHA, NADH/diaphorase-resazurin fluorescence; active compounds read low; activity change, % (values are at about 110 or 230 µM); 480,000 tested, 0.15% active; AID 1347041, 2019; in the data active = activity change below about -30%; inconclusive = mostly about -25% to -30%;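 note: plate controls were DMSO wells for no effect and wells without enzyme for full effect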
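Enzyme activity of human lactate dehydrogenase 5 (2 nM; 0.06 mM NADH, 0.2 mM pyruvate, 5 min, RT) is measured via a resazurin/diaphorase fluorescence readout of residual NADH.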
Gal4-VP16 FLuc: VP16 counterscreen qHTS for inhibitors of ROR gamma transcriptional activity; Drosophila S2 Gal4-VP16 UAS-luciferase, luminescence, 20 h; Potency, µM (doses to about 53.6 µM), for inactives: at the highest dose activity, negative = inhibition, actives largely listed as inhibitors; 310,000 tested, 3.5% active; AID 2546, 2010;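 note: Gal4-VP16 expression switched on by copper sulfate through the metallothionein promoter; potency is the fitted concentration of half-maximal effect; nearly all actives have a fitted effect of over 50% in size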
RORg inh: qHTS for inhibitors of ROR gamma transcriptional activity; AID 2551, 2010; Potency, µM (series often up to 53.6 µM), for inactives: at the highest dose activity change, negative = inhibition, most hits filed as inhibitors; 310,000 tested, 5.4% active; Drosophila S2 Gal4-RORgamma UAS-luciferase reporter, 20 h; Nuclear receptor ROR-gamma (Mus musculus), P51450; note: potency is the fitted concentration of half-maximal effect; nearly all actives have a fitted effect of over 60% in size
Target sequence (P51450 whole entry, looked up, the tested form may be a part): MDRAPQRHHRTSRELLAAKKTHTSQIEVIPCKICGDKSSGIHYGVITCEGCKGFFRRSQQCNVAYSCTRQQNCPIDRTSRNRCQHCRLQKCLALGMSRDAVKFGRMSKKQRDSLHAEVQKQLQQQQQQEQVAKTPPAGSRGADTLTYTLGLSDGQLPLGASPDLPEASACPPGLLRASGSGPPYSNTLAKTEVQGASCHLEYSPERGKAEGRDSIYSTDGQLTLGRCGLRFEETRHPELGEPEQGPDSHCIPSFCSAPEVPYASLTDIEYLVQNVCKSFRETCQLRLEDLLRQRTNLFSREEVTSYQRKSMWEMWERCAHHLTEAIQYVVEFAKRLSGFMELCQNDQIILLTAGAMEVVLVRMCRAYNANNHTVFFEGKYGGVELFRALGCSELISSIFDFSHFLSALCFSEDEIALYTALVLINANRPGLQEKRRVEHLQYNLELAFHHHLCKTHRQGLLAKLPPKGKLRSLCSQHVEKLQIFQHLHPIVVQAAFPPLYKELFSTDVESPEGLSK
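Luminescence from a UAS-regulated Photinus luciferase reporter in stably transfected Drosophila Schneider cells is measured; decreased signal marks ROR gamma inhibition. Fusion expression is induced by 700 uM copper sulfate for 20 hr.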
TDP1 cell noCPT: qHTS for Inhibitors of human tyrosyl-DNA phosphodiesterase 1 (TDP1): qHTS in cells in absence of CPT. 420,000 tested, 15% active. DT40 Tdp1-/- hTDP1 cells, no CPT, ATP luminescence, 48 h. Potency, µM (doses to about 46.2 µM), for inactives: at the top dose activity change, negative = growth inhibition, actives largely listed as inhibitors; note: potency is the fitted concentration of half-maximal effect; nearly all actives have a fitted effect of over 55% in size
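Chicken DT40 Tdp1-/- cells complemented with human TDP1, screened without camptothecin (DMSO vehicle only), 400 cells/well. Compounds pin-transferred, cells incubated at 37 °C for at least 48 hr. Growth read as ATP-dependent luminescence (CellTiter-Glo, 30 min at RT).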
* = called active by the depositor. An excerpt weighted towards active compounds, which were near 18% of everything screened. Unless noted, calls come from the whole dose curve; as a rule, active = well fitted curve in the direction sought with a large enough effect; inconclusive = small, poorly fitted or top-dose-only effect, or another doubt; inactive = no such curve, though single readings can be large; an effect the other way counts as inactive or inconclusive. Unless noted, % is set by controls: 0 for no effect and ±100 for the full control effect.

How did CCC1CCCCN1CCCn1c(=S)[nH]c2ccccc2c1=O (stereo not given) do in these assays?
IL1B secr inh: 23; DT40 TDP1 CPT: -2%; LDHA block: -3; Gal4-VP16 FLuc: -15%; RORg inh: inconclusive; TDP1 cell noCPT: -13%

How did CCC(=O)Nc1cc(ON=C(C)C)cc([N+](=O)[O-])c1 do in these assays?
IL1B secr inh: -2; DT40 TDP1 CPT: 11%; LDHA block: 3; Gal4-VP16 FLuc: 0%; RORg inh: 2%; TDP1 cell noCPT: -2%

Results for CN(c1ccccc1)S(=O)(=O)c1cccc(C(=O)N2CCCCCC2)c1 ?
IL1B secr inh: -1; DT40 TDP1 CPT: 16µM*; LDHA block: -7; TDP1 cell noCPT: 21µM*

How did COc1cc(C(=O)/C(=C/c2cccnc2)c2nc3ccccc3o2)cc(OC)c1OC do in these assays?
LDHA block: -13

How did CC(C)c1ccc(-c2cc(C3CC3)nc(N)c2C#N)cc1 do in these assays?
LDHA block: 9

How did O=C(/C=C/Nc1ccc(F)c(Cl)c1)c1ccc(-c2ccccc2)cc1 do in these assays?
LDHA block: 0

Results for COc1ccc2c(C)c(CC(=O)NCc3ccc(F)cc3)c(=O)oc2c1C ?
LDHA block: 1

Results for Cc1c(C(=O)N2CCOCC2)oc2c1-c1nn(CC(=O)NCc3cccc(Cl)c3)cc1CC2 ?
DT40 TDP1 CPT: inconclusive; LDHA block: 15; TDP1 cell noCPT: 16µM*

What do the screens show for `C#CCNC(=O)c1ccccc1NCC(=O)Nc1ccccc1OC(F)F`?
LDHA block: 6

What do the screens show for `O=C(Nc1cccc(Cl)c1)c1ccc2c(c1)CCN2S(=O)(=O)c1ccccc1`?
DT40 TDP1 CPT: 13µM*; LDHA block: 1; TDP1 cell noCPT: 21µM*

What do the screens show for `CNC(=S)Nc1cccc([N+](=O)[O-])c1`?
IL1B secr inh: 3; DT40 TDP1 CPT: -2%; LDHA block: -9; Gal4-VP16 FLuc: 6%; RORg inh: 3%; TDP1 cell noCPT: -3%

Results for Cc1ccc(C(NC(=O)c2ccncc2)c2ccccc2)cc1C (stereo not given) ?
LDHA block: 8

Results for CC(C)Oc1ccc(CN2CCCC(CO)(Cc3ccc(F)cc3)C2)cc1 (stereo not given) ?
IL1B secr inh: -72*; DT40 TDP1 CPT: inconclusive; LDHA block: 0; Gal4-VP16 FLuc: -3%; RORg inh: -20%; TDP1 cell noCPT: inconclusive

Results for COCCNC(=S)N/N=C/c1ccc2c(c1)OCCO2 ?
IL1B secr inh: -21; DT40 TDP1 CPT: -10%; LDHA block: -5; Gal4-VP16 FLuc: inconclusive; RORg inh: 10µM*; TDP1 cell noCPT: -19%

What do the screens show for `Cc1ccccc1NC(=O)C(=O)c1c[nH]c2ccccc12`?
LDHA block: 5

What do the screens show for `C1CCN(C2(CNC3CCCC3)CCCCC2)CC1`?
LDHA block: -8

How did O=S(=O)(Nc1nc2ccccc2nc1NCc1ccccc1)c1cccs1 do in these assays?
LDHA block: -7

How did CCc1c(C(=O)N/N=C/c2ccc(OCc3ccc(F)cc3)c(OC)c2)nnn1-c1nonc1N do in these assays?
IL1B secr inh: 18; DT40 TDP1 CPT: 23µM*; LDHA block: 3; Gal4-VP16 FLuc: -1%; RORg inh: inconclusive; TDP1 cell noCPT: 5.8µM*

Results for CCN(CC)c1ccc2nc3c4ccccc4c(=O)cc-3oc2c1 ?
IL1B secr inh: -25; DT40 TDP1 CPT: -11%; LDHA block: -1; Gal4-VP16 FLuc: 22%; RORg inh: -21%; TDP1 cell noCPT: -14%
